Compounds without any hit were thinned out: in the full panel of roughly 83,000, 20% have a hit.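 Activity criterion: percent growth below 10, measured after cells in 96-well plates were exposed to a single compound concentration for 48 hours.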 Unmarked numbers belong to inactive results. Calls of active or inactive are those of the source.
Columns and labels:
Experiment in all cases: NCI-60 one-dose screen, 48 h (100 = growth as untreated, 0 = no growth, -100 = all killed)
Details in all cases: 10 µM unless noted
[1] = tested on: MOLT-4 leukemia
[2] = tested on: SR leukemia
[3] = tested on: RPMI-8226 leukemia
[4] = tested on: OVCAR-8 ovarian
[5] = tested on: OVCAR-5 ovarian
[6] = tested on: OVCAR-4 ovarian
[7] = tested on: SK-OV-3 ovarian
[8] = tested on: IGROV1 ovarian
[9] = tested on: OVCAR-3 ovarian
[10] = tested on: HS 578T breast

SMILES | growth [1] | growth [2] | growth [3] | growth [4] | growth [5] | growth [6] | growth [7] | growth [8] | growth [9] | growth [10]
Cc1ccc(Nc2nc3c(s2)C2=CC[C@@H]4[C@H](CC[C@]5(C)C(=O)CC[C@@H]45)[C@@]2(C)CC3)cc1 | 12.3% | 12.9% | -15.8% (active) | 58.4% | 72.4% | 44.8% | 36.6% | 65% | 16.7% | 28.1%
O=C(N/N=C\c1ccc(N(CCCl)CCCl)cc1)c1cccc([N+](=O)[O-])c1 | 89.7% | 103% | 95.6% | 63.4% | 109% | 87% | 82.7% | 76.8% | 83.2% | 64.2%
O=C1NC(=O)C(=Cc2cccn2CCCCCn2c3ccccc3c(=O)c3ccccc32)C(=O)N1 | 93.3% | 86.7% | 92% | 102% | 101% | 99.8% | 108% | 99.4% | 105% | 106%
C/C(=C\c1ccn(-c2ccccc2N)n1)[C@@H]1C[C@@H]2O[C@]2(C)CCC[C@H](C)[C@H](O)[C@@H](C)C(=O)C(C)(C)[C@@H](O)CC(=O)O1 | 12.4% | 17.4% | 15.3% | 26.2% | 31.6% | 51.2% | 40.2% | 41.5% | -2.9% (active) | 7.14% (active)
CC(=O)[O][Hg][c]1c(N)c(C)cc(C)c1F | -11.2% (active) | -11.2% (active) | -12.3% (active) | -29.5% (active) | 47.3% | 42% | 69.8% | -32.7% (active) | -45.8% (active) | 26.8%
CC[C@@H]1[C@@H](C)O[C@@](O)([C@@H](C)[C@H](O)[C@H](C)[C@H]2OC(=O)/C=C/C=C/[C@H](C)[C@@H]([C@@H](C)[C@@H](O)[C@H](C)[C@@]3(O)C[C@@H](O[C@H]4C[C@@H](O)[C@H](O)C(C)O4)[C@H](CC)[C@@H](C)O3)OC(=O)/C=C/C=C/[C@@H]2C)C[C@H]1O[C@@H]1C[C@@H](O)[C@H](O)C(C)O1 (stereo not given in full) | -72.6% (active) | -49.1% (active) | -65.2% (active) | -75.9% (active) | -88.7% (active) | -95.6% (active) | -96.5% (active) | -71.4% (active) | -98% (active) | -51.5% (active)
Cc1cc(C)c(CBr)c(C)c1 | 96.3% | 107% | 100% | 99.4% | 96.6% | 127% | 104% | 99.2% | 113% | 106%
C=COC(=O)CCN1CC1 | 98.2% | 100% | 104% | 104% | 110% | 107% | 101% | 108% | 112% | 104%
O=C1C(=Cc2cn(Cc3ccccc3)c3ccccc23)C(=O)N(Cc2ccccc2)C(=O)N1Cc1ccccc1 | 95.2% | 87.2% | 93.2% | 83.5% | -7.28% (active) | 57.3% | 47.7% | 75.8% | 97.7% | 90.7%
CC[C@H](C)[C@H](NC(=O)[C@H]1CCCCN1C)C(=O)N(C)[C@H](CCc1nc(C(=O)N[C@@H](Cc2ccccc2)C[C@H](C)C(=O)OC)cs1)C(C)C | 15% | 13.2% | 15.5% | 23.2% | 49.3% | 43.6% | 8.81% (active) | 26.8% | -18.6% (active) | 39.2%
CCC1(C)CC(CCNCc2ccccc2O)(c2ccc(C)cc2)CCO1 (stereo not given) | 101% | 96% | 98.2% | 103% | 100% | 100% | 112% | 95.6% | 105% | 104%
